# Measurements reported in PubChem BioAssay (NCI).
# Compounds without any hit were thinned out: in the full panel of roughly 83,000, 20% have a hit.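 Testing used 96-well plates and a 48-hour single-concentration exposure. Example: -40 means 40% of the starting cells died.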 A number with no mark means an inactive call. The source made the active and inactive calls. How the source made its calls: active means growth percent below 10; inactive means the rest.
# System: MDA-MB-468 breast
# Test: NCI-60 one-dose screen, 48 h (100 = growth as untreated, 0 = no growth, -100 = all killed)
# Settings: 10 µM unless noted
row,SMILES,growth
1,CCN1C(=O)N(CC)C2Nn3c(s/c(=C\c4ccccc4F)c3=O)=NC21 (stereo not given),28.9%
2,COc1ccc(C(=S)N2CCN(c3cccc(Cl)c3)CC2)cc1,88.4%
3,CC(C)(C#N)c1cc(C(=O)Nc2cc(Nc3ncccc3-c3ncnc4nc[nH]c34)ccc2F)cc(C(F)(F)F)c1,90.2%
4,CC(C)=CC(=O)OC(=O)C=C(C)C,92.9%
5,O=C(CCl)Nc1ccc2c(c1)C(=O)c1ccc(NC(=O)CCl)cc1C2=O,-75.7% (active)
6,CC(Oc1ccc(Cl)cc1)c1ccccc1 (stereo not given),99.9%
7,CC/C(=C(\CC)c1ccc(OCCN(CC)CC)cc1)c1ccc(OCCN(CC)CC)cc1,0.372% (active)
8,CN1CCN(CCCn2c3c(sc4ncccc43)c(=O)n3nnc(-c4ccccc4)c23)CC1,98.6%
9,COc1ccc(-c2nc3sccn3c2-c2cc(-c3cc(OC)c(OC)c(OC)c3)on2)cc1,100%
10,CN(C)c1ccc(/C=N\NC(=O)c2ccc3nc(-c4ccc(Cl)cc4)[nH]c3c2)cc1,76.1%
11,COc1ccc(S(=O)(=O)NCCNc2nccc(-c3c(-c4cccc(F)c4)nc4sccn34)n2)cc1,23.3%
12,COC(CCCl)c1ccc(Cl)cc1 (stereo not given),102%
13,CCCn1cc(/C=N\N=C2\C(=O)Nc3ccc(C)cc32)c2ccccc21,25.2%
14,CC1=C(NCCN2CCCC2)C(=O)c2c(OCc3ccc(F)c(Cl)c3)cccc2C1=O,67.1%
15,CNC(=O)c1cc(Oc2cccc3nc(Nc4ccc(Oc5ccccc5)cc4)ccc23)ccn1,63.7%
